# Measured values as given in the supplement of paper PMC10681739.
# Target: T1, ETS1 (UniProt P14921)
# T1 sequence: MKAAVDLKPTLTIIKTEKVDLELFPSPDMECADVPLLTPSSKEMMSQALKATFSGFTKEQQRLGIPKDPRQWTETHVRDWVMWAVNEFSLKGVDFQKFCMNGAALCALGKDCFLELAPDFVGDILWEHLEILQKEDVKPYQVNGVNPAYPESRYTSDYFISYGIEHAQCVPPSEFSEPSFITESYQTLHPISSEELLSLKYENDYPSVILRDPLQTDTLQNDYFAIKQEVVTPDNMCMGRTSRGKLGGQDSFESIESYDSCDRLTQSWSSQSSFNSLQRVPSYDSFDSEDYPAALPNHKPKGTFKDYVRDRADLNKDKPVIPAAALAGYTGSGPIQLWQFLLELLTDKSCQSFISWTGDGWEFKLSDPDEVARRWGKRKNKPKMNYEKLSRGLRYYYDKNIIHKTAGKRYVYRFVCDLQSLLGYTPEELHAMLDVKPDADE
# Test: TF binding intensity (PBM fluorescence), negative control probe (arbitrary fluorescence units); higher = stronger binding
# Procedure: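 gcPBM negative-control 36-bp genomic probes lacking TF binding sites. Each was incubated with recombinant human ETS1 or RUNX1 alone and detected by antibody fluorescence. Values are medians over replicate spots (4 spots for the ETS1-RUNX1 arrays, 3 for the ETS1-ETS1 array). The probes sit in constant array flanks that are not printed.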
row,Sequence,TF binding intensity
1,GTGAAACCAGGGCACAGGTAGAAATCCCTAGAGCAG (protein concentration 10 nM),138
2,CAAGATCTCTAACCACACTCGTCTGTGGCACTTCTT (protein concentration 10 nM),118
3,CGTTCGTTCGACAGCTCTTGTGGTAAACAGCGTCAA (protein concentration 10 nM),132
4,AGAGAATCTGATTGGTTGTTGACCTTTGGGACAAGT (protein concentration 10 nM),105
5,TTATGAACTGTATCATGTGGTTTGAGTTTAATTTGG (protein concentration 1 nM),487
6,ATGGCATACTAAGTAGCCACAACATGCAAGATGGAC (protein concentration 1 nM),440
7,AACGTCTACATTTGCTATTGTAAAACTTTTCAAGGC (protein concentration 10 nM),125
8,CGCCAGGGGGAGCAACAGAAATCCACACCAGGGAAG (protein concentration 10 nM),173
9,GGTATCGAGCTCGGGGGACTGGGCTGCGGGGGACGT (protein concentration 10 nM),264
10,TGGCCTGGGAAAGAACCCACAGGCTTCTGGTTGCTG (protein concentration 1 nM),597
11,CCATTAGTTCATCTTACACTCTGCCCTTTAACGTGG (protein concentration 10 nM),127
12,AGCAGATCATTTGAGCCTGGGAGGCGCACATGGCAG (protein concentration 10 nM),116
13,AGAAAGGCATGTCTCCAGGCTCTAAAGAGGCAAAGG (protein concentration 10 nM),117
